PubChem BioAssay AID2685 (National Center for Advancing Translational Sciences (NCATS), 2010)
The whole screen tested about 320,000 compounds, of which about 2,100 (0.66%) were called active. Roughly 53% stayed inconclusive and do not appear here. The call rests on the fitted dose curve; in most records, active means well fitted inhibition curve with a large enough effect in the signal ratio, with a control signal flat (not every such curve was filed as active); inconclusive means small, poorly fitted or top-dose-only effect, or effect the other way, or a change in a side signal; inactive means flat fitted curve, though single readings scatter; the % refers to the signal ratio. The list comes from a sample in which actives are over-represented; it also holds similar structures and randomly drawn compounds.

experiment: qHTS Assay for Lipid Storage Modulators in Drosophila S3 Cells; settings: BODIPY lipid droplet fluorescence, 18-24 h, cells fed with added oleic acid; cell number change: measured here: cell count max response; series mostly up to 46.1 µM; lipid storage change, negative = inhibition: at the top concentration;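 on cell number change: cells counted by Cell Tracker Red CMTPX staining in the red channel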; on lipid storage change, negative = inhibition: on the % scale 0 is the no-effect control and ±100 the full control effect
How it was run: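 Drosophila S3 cells loaded with oleic acid (400 uM, as added) and compounds at several concentrations; lipid droplets imaged by 488-nm laser-scanning cytometry, 500–530 nm intensity and object ratio to cell channel. Percent activity normalized to 20 uM Triacsin C.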
Potency means the concentration at half of the fitted maximal effect.

Structure (SMILES)	lipid storage change, negative = inhibition	cell number change [%]	outcome	Potency
COc1ccc(OC)c(C(=O)COC(=O)C(CCSC)NC(=O)COc2ccccc2)c1 (centres undefined)	–	–	inactive	–
O=C(COC(=O)c1nc(Cl)c(Cl)c(Cl)c1Cl)NCc1ccccc1	-15.2% (inactive)	-8.84	–	–
COCCCNC(NC(=O)c1ccc(Cl)cc1)C(Cl)(Cl)Cl (centres undefined)	-10.7% (inactive)	18.7	–	–
Cc1cccn2c(=O)nc(SCC(=O)NCc3ccccc3)nc12	14.2% [at 0.0737 µM] (inactive)	26.3	–	–
Cc1ccc2nc(SCC(=O)N(C)C3CCS(=O)(=O)C3)[nH]c2c1 (centres undefined)	–	7.53	–	1.16 µM (active)
Oc1ccc(C[C@@H]2CNCCN2CCc2cccc3ccccc23)cc1	9.05% (inactive)	-30.1	–	–
CC(=O)N1CCc2cc(S(=O)(=O)Nc3ccc(C)cc3)ccc21	–	8.46	inactive	–
CC(=O)N1CCN(C(=S)c2ccc(Cl)cc2)CC1	1.15% (inactive)	-11.3	–	–
COc1ccc(OC)c(NC(=O)CN(Cc2ccc(F)cc2)C2CCCCC2)c1	–	6.76	–	0.291 µM (active)
COc1ccc(C2CC(c3ccccc3)=NN2C(=O)COC(=O)c2cccnc2)cc1 (centres undefined)	-12% (inactive)	-20.7	–	–
c1cncc(CNc2ncnc3sccc23)c1	-0.833% (inactive)	-4.09	–	–
CCN(CC)S(=O)(=O)c1ccc(C(=O)/C=C/c2ccc(-c3ccc([N+](=O)[O-])cc3)o2)cc1	-2.16% (inactive)	6.91	–	–
O=C(CSc1cn(Cc2cccc(F)c2)c2ccccc12)NCc1ccc(F)cc1	17% (inactive)	3.63	–	–
CN(CCCC1CCCC1)C(=O)c1cc(COc2c(F)cccc2F)on1	–	-27.2	–	5.8 µM (active)
COc1ccc(NS(=O)(=O)c2ccc3oc(=S)[nH]c3c2)cc1	-21.1% (inactive)	5.85	–	–
COc1ccc(C(=O)NCC(=O)O)cc1	–	-3.91	–	16.4 µM (active)
Cc1ccc(OCCC(=O)OCC(=O)Nc2ccc(Cl)cn2)cc1	6.81% (inactive)	-15.3	–	–
FC(F)(F)c1cccc(NC(=S)NCC(c2cccnc2)N2CCOCC2)c1 (centres undefined)	9.33% (inactive)	-6.8	–	–
O=C(CN1C(=O)NC2(CCCC2)C1=O)Nc1cc(Cl)ccc1Oc1ccccc1	23.3% (inactive)	2.01	–	–
O=c1cc(CO)oc(C(Nc2ccccn2)c2ccccc2Cl)c1O (centres undefined)	-1.26% (inactive)	-7.74	–	–
Cc1cc(C)cc(NC(=O)COc2coc(CN3CCc4ccccc4C3)cc2=O)c1	-14.9% (inactive)	-22.1	–	–
N#Cc1cc2c(nc1Cl)CCC2	16.3% (inactive)	0.397	–	–
Cc1ccc(S(=O)(=O)Nc2ccc3nc(N)sc3c2)cc1	16.5% (inactive)	-27.3	–	–
COc1ccc(CCC(=O)OCC(=O)Nc2sccc2C(N)=O)cc1	–	-27.9	–	6.51 µM (active)

Structure (SMILES)	lipid storage change, negative = inhibition	cell number change [%]	outcome	Potency
Cc1ccc(NC(=O)Cn2c(O)c(N=NC(N)=O)c3ccccc32)cc1	-14.8% (inactive)	-8.5	–	–
Cc1cc(C)n(-c2nnc(C)n2/N=C/c2ccc(O)cc2)n1	11.6% (inactive)	-6.41	–	–
CCC(CC)NC(=O)C1CC(=O)N(CCc2ccc(F)cc2)C1 (centres undefined)	–	–	inactive	–
COc1ccc(N(CC(=O)Nc2ccc(C)c(C)c2)S(=O)(=O)c2c(C)n[nH]c2C)cc1	28.1% (inactive)	4.08	–	–
CCCCN(C(=O)c1nn(C)c(=O)c2ccccc12)c1c(N)n(CC(C)C)c(=O)[nH]c1=O	6.7% (inactive)	3.88	–	–
CC1CCN(c2ccccc2NC(=O)c2ccc([N+](=O)[O-])o2)CC1	20.1% (inactive)	8.97	–	–
CCCCC1CCC(C(=O)N(C)CC(=O)Nc2cccc(OC)c2)CC1 (centres undefined)	1.23% (inactive)	-0.846	–	–
CCC(=O)Nc1ccccc1C(=O)N1CCCC1	–	13.5	inactive	–
CCCCNC(=S)N/N=C/c1sccc1C	–	-1.93	inactive	–
CSCCC(=O)NC1CC(C)(C)Cc2c1cnn2-c1ccccc1C (centres undefined)	11.4% (inactive)	13.5	–	–
COc1ccc(C(=O)CSc2nnc(CNC(=O)c3ccccc3F)n2C)cc1OC	-9.91% (inactive)	0.87	–	–
COC(CNC(=O)c1ccc(CS(=O)(=O)c2ccc(C)cc2)o1)OC	5.22% (inactive)	23.5	–	–
NC(=O)NCCCC(=O)O	-6.78% (inactive)	-16.4	–	–
COc1ccc(N=C2NC(=O)/C(=C/c3ccco3)S2)cc1	-1.57% (inactive)	15.8	–	–
O=C(CN1CCN(c2ccccc2O)CC1)Nc1cc(S(=O)(=O)N2CCCC2)ccc1Cl	–	-12.2	–	0.259 µM (active)
O=[N+]([O-])c1ccc(-c2nc(-c3cccs3)c(-c3cccs3)[nH]2)cc1	–	7.44	–	23.1 µM (active)
CC1(c2ccccc2Cl)NC(=O)N(CC(=O)NCCC2=CCCCC2)C1=O (centres undefined)	–	–	inactive	–
COc1cccc(OCc2cc(C(=O)N3CCC(c4ccncc4)CC3)no2)c1	–	–	–	4.11 µM (active)
CCOC(=O)c1cc(=O)c2c([N+](=O)[O-])ccc(OC)c2o1	-7.08% (inactive)	-14.1	–	–
COc1ccccc1NC(=O)c1ccc(-c2ccccc2[N+](=O)[O-])o1	-1.69% (inactive)	–	–	–
Cc1cc(C)c2c(N)c(C(=O)NC3CC3)sc2n1	–	14.6	inactive	–
CS(=O)(=O)Nc1cccc(C2=NN(S(=O)(=O)c3ccccc3)C(c3ccco3)C2)c1 (centres undefined)	0.748% (inactive)	-5.75	–	–
COc1cc(/C=C/C(=O)OCC(=O)N2CCC(C)CC2)ccc1O	20% (inactive)	24.6	–	–
